High-throughput results: PubChem, Buhrlage Lab, Dana-Farber Cancer Institute and Novartis Institutes for BioMedical Research (Cambridge, Mass)
Sampled rows, rich in hits. Any-hit rate of the full collection: about 14%.
USP30 inh: human USP30 deubiquitinase inhibition; 47,000 compounds, 5.3% hits; AID 1645860; Q70CQ3; inhibition, % at 25 µM; purified USP30, Ub-rhodamine cleavage fluorescence
USP10 block: inhibitors of human USP10 deubiquitinase; Q14694; purified USP10, Ub-rhodamine fluorescence, 60 min; inhibition, % at 20 µM; 47,000 compounds, 1.1% hits; AID 1645856
USP17 inh: human USP17-like deubiquitinase inhibition; A8MUK1; purified USP17, Ub-rhodamine cleavage fluorescence, 3 h; inhibition, % at 50 µM; 47,000 compounds, 6.5% hits
USP8 block: inhibitors of human USP8 deubiquitinase. P40818. purified USP8, Ub-rhodamine cleavage fluorescence, 30 min. inhibition, % at 20 µM. 47,000 compounds, 4.2% hits
USP28 block: blocks human USP28 ubiquitin-rhodamine cleavage; Q96RU2; purified USP28, Ub-rhodamine cleavage fluorescence, 30 min; inhibition, % at 25 µM; 47,000 compounds, 3% hits; AID 1645857
Each line names hits and unclear results; the compound was inactive in the other large screens. No stated cut-off is given here; in the data, active means inhibition above about 30%; inactive means the rest.

O=C(c1noc2ccc(S(=O)(=O)N3CCCCCC3)cc12)N1CCCCC1	none
O=C(c1cccc(F)c1)N1CCC2(CCCN2CC2CC2)CC1	none
O=C(CCCC(=O)N(c1ccc2c(c1)OCCO2)C(C(=O)NC1CCCCC1)c1ccc(F)cc1)Nc1ccccn1 (centres undefined)	USP30 inh 45.5, USP10 block 40.0, USP17 inh 34.5, USP8 block 58.1
Cc1cccc(C(=O)NC(Cc2ccccc2)c2nc3ccccc3n2C)c1 (centres undefined)	USP30 inh 45 (no result: USP17 inh)
CC(=O)NC(Cc1ccccc1)c1nc2ccccc2n1Cc1ccccc1F (centres undefined)	none
O=C(NCc1cc2ccccc2[nH]1)c1ccc(COc2ccc(Br)cc2)cc1	USP8 block 55
COc1ccccc1N1CCN(C(=O)C2CCN(c3nc(NC(C)=O)ns3)CC2)CC1	none
O=c1oc2c3c(c(Cl)cc2c2c1CCCC2)OCN(CCc1ccc(F)cc1)C3	USP17 inh 43, USP8 block 41
Cc1ccc(C(C(=O)NC2CCCCC2)N(C(=O)CCCC(=O)Nc2ccccn2)c2ccc3c(c2)OCCO3)cc1 (centres undefined)	USP30 inh 37.9, USP17 inh 47.8
O=C(Cc1ccccc1)NCCc1ccccc1	none
CN(C)C(=O)N1CC2(CCN(C(=O)c3cccnc3)CC2)C2(CCNC2=O)C1 (centres undefined)	none
CCN1C(=O)c2cccnc2Sc2cc(NC(=O)c3ccc(Cl)s3)ccc21	USP28 block 51
Cc1ccc(S(=O)(=O)N2CC(C(=O)NC3CCCCC3)C3(CCOCC3)C2)cc1 (centres undefined)	USP30 inh 31
CC(c1ccccc1)N1CNc2c(c(=O)[nH]c(=O)n2Cc2cccnc2)C1 (centres undefined)	none
O=C(Cc1nc(-c2ccccn2)n[nH]1)Nc1ccccc1	none
COc1ccc(F)cc1S(=O)(=O)N1CCCC(c2nnc(C(F)(F)F)o2)C1 (centres undefined)	none
CCc1nccn1Cc1noc(-c2ccc3c(c2)OCO3)n1	USP28 block 48
COc1ccc(NC(=O)C2=Cc3ccccc3OC2)cc1	USP30 inh 34
Cc1ccc(-n2nnc(-c3cccs3)n2)cc1	none
O=S(=O)(NC1CCc2ccccc21)c1ccc(-n2cnnn2)cc1 (centres undefined)	USP30 inh 39
Cc1ccc(C(=O)Nc2cccc(-c3nn4c(C)nnc4s3)c2)cc1C	none
COc1cccc(C(=O)N2C[C@H]3N(C)C(=O)c4ccccc4C(=O)[C@@]3(C)C2)c1	none
COc1cccc(-c2cn3c(-c4ccccc4)c(-c4ccccc4)nc3n2-c2ccccc2)c1	USP8 block 77.4
CC(Sc1ncnc2nc[nH]c12)C(=O)Nc1ccc(Br)cc1F (centres undefined)	USP8 block 74
CCn1c(=O)c(NCc2ccc(Cl)cc2)nc2ccncc21	USP30 inh 34, USP17 inh 48
Cc1ccc(Nc2nc(Nc3ccc(F)cc3)nc3nccnc23)cc1C	none
Cc1ccccc1Cn1cc(SCC(=O)Nc2ccc3c(c2)OCCO3)c2ccccc21	USP30 inh 35, USP28 block 50
CC1(C)OC(=O)[C@@]2(C)N[C@]1(C)C[C@@H]2C(=O)Nc1cccc(CO)c1	none
COc1ccc(CSc2nnc(-c3ccccn3)n2-c2ccc(OC)cc2)cc1	USP30 inh 38
Cc1ccc2c(C)c(C(=O)N(Cc3ccc(Cl)cc3)Cc3ccco3)oc2c1C	USP17 inh 35, USP8 block 49
Cc1ccc(C(=O)Nc2c(C(=O)N3CCN(c4cccc(C)c4)CC3)[nH]c3ccccc23)cc1	none
O=C(Nc1ccccc1Cl)N(Cc1cc2cc3c(cc2[nH]c1=O)OCCO3)C1CCCCC1	USP17 inh 52
CCCNC(=O)[C@H](Cc1ccccc1)NC(=O)N1CCn2c1nc1ccccc12	USP30 inh 39, USP17 inh 40
O=C(NC1CCCCCC1)C1CCCN(S(=O)(=O)N2CCC3(CC2)OCCO3)C1 (centres undefined)	none
Cc1ccc(NC(=O)N2CCc3[nH]cnc3C2c2ccncc2)cc1C (centres undefined)	none
O=c1cc(CN2CCN(Cc3ccccc3)CC2)c2cc3c(cc2o1)CCC3	none
CCC(Oc1ccccc1)C(=O)Nc1ccccc1C(N)=O (centres undefined)	none
Cc1nnc(-c2cc(S(=O)(=O)N3CCN(c4ccc(F)cc4)CC3)c[nH]2)o1	none
O=C(CSc1nnc(Cc2cc(=O)[nH]c(=O)[nH]2)n1-c1ccc(Cl)cc1)Nc1cccc(F)c1	none
COC(=O)c1c(-c2c(Cl)cccc2Cl)noc1/C=C/Nc1ccc(C(=O)O)cc1	USP28 block 31
CC1CCCN(S(=O)(=O)c2cc3cc(F)ccc3oc2=O)C1 (centres undefined)	USP17 inh 58
COc1ccccc1N/C=C/c1onc(-c2c(F)cccc2Cl)c1C#N	none (no result: USP17 inh)
COc1ccc(CC(=O)N2CCC(c3onc4c3CC(C)CC4)CC2)cc1 (centres undefined)	none
CNC(=O)C1CN(C(C)=O)CCN(C(=O)c2cc(C(C)(C)C)[nH]n2)C1 (centres undefined)	none
Brc1ccccc1CN1CCN(Cc2ccccn2)CC1	none
O=c1[nH]/c(=C\c2ccccc2)c(=O)[nH]/c1=C\c1ccccc1	none
Cc1ccccc1C(=O)Nc1ccc(-c2ccc(N3CCOCC3)nn2)cc1	none
O=C(CC1C(=O)Nc2nc(-c3ccccc3)nn21)Nc1cccc2ccccc12 (centres undefined)	USP17 inh 84, USP8 block 41
CCOc1ccccc1C(=O)Nc1cc(N2CCCS2(=O)=O)ccc1C	USP28 block 32
Cc1nc2ccccn2c(=O)c1NC(=O)COc1ccc(Cl)cc1	none
Cc1ccc(NC(=O)CSc2ccc(N3CCC(C(=O)NC(C)C)CC3)nn2)cc1	none (no result: USP30 inh, USP28 block)
COc1ccc(CC(=O)OCC(=O)N2c3ccccc3NC(=O)C2(C)C)cc1OC	none
N#Cc1c(N2CCOCC2)nc(N)c2c(N)nc3c(c12)CC(c1ccccc1)O3 (centres undefined)	none
CC(C)CC[C@H]1O[C@@H](CC(=O)O)Cc2cc3c(c(O)c21)C(=O)c1sc(=O)n(C)c1C3=O	USP17 inh 78.0, USP28 block 77.4
CCOCCn1ccc2c(OCC(=O)Nc3ccc4c(c3)OCCO4)cccc2c1=O	USP30 inh 84, USP17 inh 66, USP28 block 44
O=C(Nc1ccccc1Cl)c1cc2c(=O)n3ccccc3nc2n1Cc1ccccc1	none
CCCCc1nc2sc3c(NCCCO)ncnc3c2c2c1COC(C)(C)C2	USP17 inh 46
O=c1c2cnc3nc(-c4cccnc4)nn3c2ccn1Cc1ccccn1	none
CC1(C)Cc2nc3sc4c(SCc5ccc(F)cc5)ncnc4c3cc2CO1	none
